Test [1] has as its target Mitogen-activated protein kinase 10 (Mus musculus) (UniProt Q61831). Briefly: JNK3 AlphaScreen Assay (AID 530; active = well fitted curve in either direction with a large enough effect, not every such curve was filed as active;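 note: kinase came from lysate of stimulated human HepG2 cells; signal reports phosphorylation of biotinylated GST-cJun 1-79 at Ser73 with 10 µM ATP; % is set by controls: 0 for no effect and ±100 for the full control effect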). A digest of the protocol: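 Inhibitors reduce antibody binding to phosphorylated biotin-cJun, lowering AlphaScreen luminescence. Lysates from HepG2 cells pre-activated by IL-1beta plus TNF-alpha supplied JNK3; compounds were titrated.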
Test [2] can be described thus: Cell Viability - NIH 3T3 (AID 541).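 Note: plate controls were DMSO alone for no effect and tamoxifen positive control for full effect; nearly all actives have a fitted effect of over 25% in size.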 In outline:
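Mouse NIH 3T3 fibroblasts, 1000 cells/well, rested 5 hr at 37 °C, then exposed to compound for 40 hr at 37 °C in complete medium. Viability read as intracellular ATP by CellTiter-Glo luminescence; AC50 from Hill-equation fits of concentration-response data.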

A short description of test [3]: Cell Viability - HUV-EC-C (AID 542). Note: % is set by controls: 0 for no effect and ±100 for the full control effect; nearly all actives have a fitted effect of over 35% in size. In outline: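 HUV-EC-C human vascular endothelial cells, 1000/well, exposed to compound for 40 hr at 37 °C in complete medium. Intracellular ATP was read by CellTiter-Glo luminescence. AC50 came from Hill-equation fits of concentration-response data.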
A short description of test [4]: Cell Viability - H-4-II-E (AID 543). Note: % is set by controls: 0 for no effect and ±100 for the full control effect; nearly all actives have a fitted effect of over 35% in size. In outline:
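Rat hepatoma H-4-II-E cells, 1500 per well, treated 40 h at 37 °C in complete medium. Cellular ATP read by CellTiter-Glo luminescence; AC50 from Hill fits of concentration-response.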

Test [5] in a line: Cell Viability - SH-SY5Y (AID 544). Note: nearly all actives have a fitted effect of over 55% in size. To be noted: SH-SY5Y neuroblastoma cell viability; at 92.2 µM (top of the series). In outline:
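SH-SY5Y human neuroblastoma cells (1500/well) incubated 5 h, then compound-treated 40 h at 37 °C in complete medium. Viability read as intracellular ATP by CellTiter-Glo luminescence after 20 min; AC50 from Hill-equation fits of qHTS concentration-response.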

A short description of test [6]: Cell Viability - Renal Proximal Tubule (AID 545). Note: nearly all actives have a fitted effect of over 40% in size. In outline:
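Rat kidney proximal tubule cells, freshly isolated; 1000 cells/well, 5 hr settle, compound 40 hr 37 °C. CellTiter-Glo 20 min RT, luminescence read. AC50 by standard Hill fit.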

A short description of test [7]: Cell Viability - Mesenchymal (AID 546).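 Note: cells exposed to compound for 40 hours before reading.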 To be noted: mesenchymal cells viability, qHTS; at 91.7 µM (top of the series). In outline: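 Normal human renal glomerulus-derived kidney mesenchymal cells, 1000 per well in complete medium, were treated with compounds for 40 hr at 37 °C. Viability was read as intracellular ATP by CellTiter-Glo luminescence; AC50 values came from Hill-equation fits of qHTS concentration-response data.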

Test [8] in a line: Cellular Toxicity (caspase-3) HepG2 (AID 654).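 Note: cells exposed to compound for 16 hours before reading; 0% = DMSO alone and 100% = caspase signal from 100 µM tamoxifen.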 A digest of the protocol:
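HepG2 cells (1500/well) were treated 16 h at 37 °C in complete medium, then caspase 3/7 activity was read by Caspase-Glo luminescence. Data were normalized to DMSO and 100 uM tamoxifen; AC50 came from Hill-equation fits of qHTS concentration-response.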

Test [9] can be described thus: Cellular Toxicity (caspase-3) Jurkat (AID 655).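 Note: cells exposed to compound for 16 h at 37 °C before reading.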 To be noted: Jurkat caspase-3 activation, luminescence; caspase-3 activation: at 92.2 µM (top of the series), DMSO = 0%, tamoxifen = 100%. In outline: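 Luminescent caspase-3/7 readout (aminoluciferin substrate cleavage) in human T-cell leukemia Jurkat cells after 16 hr compound exposure. Concentration-response normalized to DMSO and 100 uM tamoxifen; AC50 by standard Hill equation.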

Test [10] is described as follows: Cellular Toxicity (caspase-3) HUV-EC-C (AID 656). In outline: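 Luminescent caspase-3/7 activation (aminoluciferin substrate cleavage) in HUV-EC-C cells after 16 hr compound exposure, 37°C. Signal normalized to DMSO basal and 100 uM tamoxifen as 100%; AC50 from concentration-response fitted with the Hill equation.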
Test [11] is described as follows: Cellular Toxicity (caspase-3) SHSY5Y (AID 657). In outline: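 Luminescent caspase-3/7 readout (aminoluciferin release) in SH-SY5Y cells after 16 h compound exposure in complete medium. Activity scaled between DMSO basal and 10 uM staurosporine as 100%; concentration-response fitted to Hill equation for AC50.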
Test [12] in a line: Cellular Toxicity (caspase-3) BJ (AID 658).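 Note: 0% = DMSO basal and 100% = 10 µM staurosporine.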 A digest of the protocol: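 Luminescent aminoluciferin-substrate cleavage reports caspase 3/7 activity in normal human BJ fibroblasts after 16 hr compound exposure at 37 °C. Normalized to DMSO (basal) and 10 uM staurosporine (100%); AC50 from Hill fit of concentration-response.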
The nature of test [13]: Cellular Toxicity (caspase-3) MRC-5 (AID 659).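 Note: 0% = DMSO basal and 100% = 10 µM staurosporine.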 In outline: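 Luminescence from caspase-cleaved aminoluciferin substrate (Caspase-Glo 3/7, 1 hr RT) reports caspase 3/7 activity in MRC-5 lung fibroblasts after 16 hr compound exposure. Normalized to DMSO basal and 10 uM staurosporine as 100%; AC50 from Hill fits.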
Test [14] in a line: Cellular Toxicity (caspase-3) Mesangial (AID 660).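 Note: cells exposed to compound for 16 h before the caspase read.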 A digest of the protocol:
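Human renal glomerular mesangial cells, 1000/well, 5 h at 37 C before 16 h compound treatment. Caspase-Glo 3/7 luminescence after 20 min; normalized to DMSO and 100 uM tamoxifen, AC50 from Hill fit.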

A short description of test [15]: Cellular Toxicity (caspase-3) SK-N-SH (AID 661).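 Note: 0% = DMSO basal and 100% = 10 µM staurosporine.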 In outline: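 Human SK-N-SH neuroblastoma cells, 1500/well, were exposed to compounds for 16 hours at 37 °C. Caspase-Glo 3/7 luminescence was normalized to DMSO (basal) and 10 uM staurosporine (100%), and AC50 came from a Hill fit.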
Test [16] is described as follows: Cellular Toxicity (caspase-3) H-4-II-E (AID 663).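 Note: cells exposed to compound for 16 hr before readout.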 A digest of the protocol:
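Luminescence from caspase-cleaved aminoluciferin substrate, read 20 min after reagent addition, reports caspase 3/7 activation in rat H-4-II-E cells after 16 hr compound exposure. Normalized to DMSO (basal) and 100 uM tamoxifen (100%); AC50 from Hill fits.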

Test [17] in a line: Cellular Toxicity (caspase-3) Hek293 (AID 664).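 Note: cells exposed to compound for 16 h at 37 °C before readout.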 In outline:
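HEK293 cells in complete medium treated 16 h at 37 °C, then Caspase-Glo 3/7 luminescence read after 20 min at room temperature. Normalized to DMSO and 100 uM tamoxifen; AC50 from Hill fit of concentration-response.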

The target of test [18] is 3',5'-cyclic-AMP phosphodiesterase 4B (Homo sapiens) (UniProt Q07343). In words: qHTS Assay for Inhibitors of PDE-IV (AID 607; active = well fitted activation curve with a large enough effect in the main read-out, with a control signal flat, not every such curve was filed as active; note: % of control where 0% means no effect). In outline:
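Live HEK293 cells with a modified cyclic nucleotide-gated (CNG) channel report intracellular cAMP via membrane-potential dye fluorescence (ex 535/em 590 nm). Endogenous PDE-IV was targeted. Compounds were tested at up to 22.9 uM final; RO 20-1724 100 uM served as control.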

In test [19] the target is Glucocorticoid receptor (Homo sapiens) (UniProt P04150). In words: GR-GFP Redistribution (AID 450;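 active = compounds whose dose series gives a full or clear partial fitted curve of increased nuclear translocation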; note: potency is the fitted concentration of half-maximal effect). The conditions noted are these: U2OS GR-GFP nuclear translocation, laser cytometry, 2 h.
Test [20] shares this target. In words: GR-EFC Redistribution (AID 451; calls by dose curve; note: potency is the fitted concentration of half-maximal effect). To be noted: CHO-K1 GR-EFC translocation, beta-gal luminescence, 2 h. A digest of the protocol: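 CHO-K1 cells stably expressing nuclear-localized β-gal enzyme acceptor and GR fused C-terminally to the enzyme donor fragment; ligand-driven nuclear translocation restores β-gal by complementation. Compounds titrated up to 46 uM final, 2 h at 37 °C; luminescence read.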

The structures appear in SMILES notation. Where “and” joins values, the source holds several entries; their conditions need not be identical. Identical values can stand only once. Values without a mark were called inactive. Results filed as inconclusive are left out. Calls of active or inactive are those of the source. Unless noted, calls come from the whole dose curve; as a rule, active = well fitted curve in the direction sought with a large enough effect; inconclusive = small, poorly fitted or top-dose-only effect, or another doubt; inactive = no such curve, though single readings can be large; an effect the other way counts as inactive or inconclusive.

The results in this text go back to PubChem BioAssay (NCATS).

Chain of 3',5'-cyclic-AMP phosphodiesterase 4B (Homo sapiens) (Q07343 whole entry, looked up): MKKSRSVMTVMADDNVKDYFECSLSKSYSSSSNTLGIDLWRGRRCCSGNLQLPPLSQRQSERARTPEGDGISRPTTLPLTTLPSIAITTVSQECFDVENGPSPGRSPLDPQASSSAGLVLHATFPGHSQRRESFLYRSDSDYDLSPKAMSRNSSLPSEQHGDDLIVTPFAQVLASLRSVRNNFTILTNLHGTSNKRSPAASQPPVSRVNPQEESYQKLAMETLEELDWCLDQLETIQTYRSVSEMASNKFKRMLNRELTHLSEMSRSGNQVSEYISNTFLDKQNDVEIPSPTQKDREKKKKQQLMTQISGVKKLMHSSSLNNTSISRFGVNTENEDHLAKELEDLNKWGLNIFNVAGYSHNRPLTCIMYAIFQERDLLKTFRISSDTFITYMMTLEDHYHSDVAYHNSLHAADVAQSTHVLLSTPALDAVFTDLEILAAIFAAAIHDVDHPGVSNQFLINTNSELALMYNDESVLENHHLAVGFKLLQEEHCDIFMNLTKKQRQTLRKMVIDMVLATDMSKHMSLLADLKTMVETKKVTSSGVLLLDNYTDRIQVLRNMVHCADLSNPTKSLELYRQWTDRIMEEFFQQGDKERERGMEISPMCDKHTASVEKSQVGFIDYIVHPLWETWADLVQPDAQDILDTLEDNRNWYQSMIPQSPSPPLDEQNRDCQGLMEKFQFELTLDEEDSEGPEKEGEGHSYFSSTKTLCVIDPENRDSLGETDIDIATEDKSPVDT
Chain of Glucocorticoid receptor (Homo sapiens) (P04150 whole entry, looked up, the tested form may be a part): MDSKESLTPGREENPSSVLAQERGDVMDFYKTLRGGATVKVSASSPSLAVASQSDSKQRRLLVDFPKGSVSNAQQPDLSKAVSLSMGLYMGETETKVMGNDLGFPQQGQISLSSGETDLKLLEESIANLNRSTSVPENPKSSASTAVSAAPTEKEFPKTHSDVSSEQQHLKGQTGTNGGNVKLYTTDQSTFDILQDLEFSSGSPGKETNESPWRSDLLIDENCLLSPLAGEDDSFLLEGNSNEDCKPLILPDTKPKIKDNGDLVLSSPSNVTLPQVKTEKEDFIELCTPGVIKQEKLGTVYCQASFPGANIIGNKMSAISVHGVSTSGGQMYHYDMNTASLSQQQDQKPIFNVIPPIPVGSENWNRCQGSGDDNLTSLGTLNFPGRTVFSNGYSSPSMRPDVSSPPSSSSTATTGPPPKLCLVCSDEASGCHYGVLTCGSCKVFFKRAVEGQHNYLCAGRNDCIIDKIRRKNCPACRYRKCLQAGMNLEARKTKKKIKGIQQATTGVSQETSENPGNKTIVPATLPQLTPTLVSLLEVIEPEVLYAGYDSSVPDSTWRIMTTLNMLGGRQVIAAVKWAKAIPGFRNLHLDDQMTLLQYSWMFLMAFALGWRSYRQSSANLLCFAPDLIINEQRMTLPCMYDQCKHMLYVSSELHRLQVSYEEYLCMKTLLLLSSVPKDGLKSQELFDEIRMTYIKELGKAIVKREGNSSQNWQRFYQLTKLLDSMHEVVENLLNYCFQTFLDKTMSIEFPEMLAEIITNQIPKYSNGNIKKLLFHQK

As for `CC(O)CO` (configuration not stated), the outcome in test [1], in test [2], in test [6], in test [8], in test [10] and in [11] was inactive. The outcome in [12], in test [13], in [14], in [15], in test [16] and in [17] was inactive. Besides, the Potency result in test [3] and in test [4] was “inactive” each time. In test [5], the viability change, negative = cytotoxic is -13.2% and -4.54%. The activity change, negative = cytotoxicity in test [7] was 1.55% and 7.01%. The caspase-3 activation in [9] was 1.29% and 0.367%.

With `CC1=C2[C@@H]([C@H](C)CC[C@H]2/C=C(\C)C(=O)O)[C@H](O)C1`, the result in test [1], in [2], in test [6], in test [8], in test [10] and in test [11] was inactive. Besides, the outcome in test [12], in [13], in [14], in test [15], in test [16] and in test [17] was inactive. Besides, the Potency entry in [3] and in [4] was “inactive” each time. The viability change, negative = cytotoxic in test [5] is -4.63%. Moreover, the activity change, negative = cytotoxicity in [7] was 8.87%. For the same compound, in test [9], the caspase-3 activation was 0.468%.

For `CCCCCCCC(=O)O`, the call in test [1], in test [2], in test [6], in test [8], in [10] and in test [11] was inactive. In addition, the call in [12], in [13], in test [14], in [15], in test [16] and in test [17] was inactive. Moreover, the Potency entry in [3] and in test [4] was “inactive” each time. Further, the viability change, negative = cytotoxic in [5] is 0.495% and -6.94%. Moreover, the activity change, negative = cytotoxicity in test [7] is 4.9% and 1.62%. Further, the caspase-3 activation in [9] is -0.427% and 1.06%.

As to `CN=C(NC#N)Nc1ccc(C2=NNC(=O)C[C@@H]2C)cc1`, the call in test [1] and in test [18] was inactive.

Regarding `Cc1c(C)c2c(c(C)c1O)CC[C@@](C)(CCC[C@@H](C)CCC[C@@H](C)CCCC(C)C)O2`, the Potency in test [19] and in [20] was > 20.6 µM in each case. In addition, the result in test [18] was inactive.

As for `CC(=O)OCC(=O)[C@@]12OC3(CCCC3)O[C@@H]1C[C@H]1[C@@H]3CCC4=CC(=O)C=C[C@]4(C)[C@@]3(F)[C@@H](O)C[C@@]12C`, the Potency in test [19] is 0.000571 µM (active).

Consider `CC1=C(/C=C/C(C)=C/C=C/C(C)=C/CO)C(C)(C)CCC1`, for which, in test [3], the Potency entry is “inactive”. The activity change, negative = cytotoxicity in test [7] was -3.42%. Also, the compound was classed as inactive in test [8], in test [10], in test [11], in [12], in test [13] and in [14]. The outcome in test [15] and in test [16] was inactive.

In the case of `CN1Cc2c(N)cccc2C(c2ccccc2)C1` (configuration not stated), the Potency in [19] was > 20.6 µM.

For `O=C1CSC2(CCN(CCCN3c4ccccc4Sc4ccc(Cl)cc43)CC2)N1`, the results for the Potency in test [19] and in test [20] were > 46 µM and > 9.22 µM, respectively. Besides, the activity change, negative = inhibition in test [1] is -6.21% [at 11.4 µM]. Further, the call in test [18] was inactive.
